This note sets out measurements from ChEMBL document CHEMBL3988442, “University of Dundee, Small-Polar-MMV Screening Library” (2021).

SMILES strings stand for the structures. For some of these results: Measured potencies and affinities stand elsewhere.

Common to all, as to parameters: scale not given: direction of the effect not stated beside the values
Experiment [1] has as its target Protein translocase subunit SecA (Escherichia coli (strain K12)) (UniProt P10408). In words: Assay to Identify E. coli SecA ATPase Inhibitors. The settings on record: 30 µM. In kind it is functional.
Experiment [2] addresses T1, Ubiquitin-activating enzyme e1, putative (Leishmania donovani (strain BPK282A1)) (UniProt E9BSI1).
T1 sequence (whole entry): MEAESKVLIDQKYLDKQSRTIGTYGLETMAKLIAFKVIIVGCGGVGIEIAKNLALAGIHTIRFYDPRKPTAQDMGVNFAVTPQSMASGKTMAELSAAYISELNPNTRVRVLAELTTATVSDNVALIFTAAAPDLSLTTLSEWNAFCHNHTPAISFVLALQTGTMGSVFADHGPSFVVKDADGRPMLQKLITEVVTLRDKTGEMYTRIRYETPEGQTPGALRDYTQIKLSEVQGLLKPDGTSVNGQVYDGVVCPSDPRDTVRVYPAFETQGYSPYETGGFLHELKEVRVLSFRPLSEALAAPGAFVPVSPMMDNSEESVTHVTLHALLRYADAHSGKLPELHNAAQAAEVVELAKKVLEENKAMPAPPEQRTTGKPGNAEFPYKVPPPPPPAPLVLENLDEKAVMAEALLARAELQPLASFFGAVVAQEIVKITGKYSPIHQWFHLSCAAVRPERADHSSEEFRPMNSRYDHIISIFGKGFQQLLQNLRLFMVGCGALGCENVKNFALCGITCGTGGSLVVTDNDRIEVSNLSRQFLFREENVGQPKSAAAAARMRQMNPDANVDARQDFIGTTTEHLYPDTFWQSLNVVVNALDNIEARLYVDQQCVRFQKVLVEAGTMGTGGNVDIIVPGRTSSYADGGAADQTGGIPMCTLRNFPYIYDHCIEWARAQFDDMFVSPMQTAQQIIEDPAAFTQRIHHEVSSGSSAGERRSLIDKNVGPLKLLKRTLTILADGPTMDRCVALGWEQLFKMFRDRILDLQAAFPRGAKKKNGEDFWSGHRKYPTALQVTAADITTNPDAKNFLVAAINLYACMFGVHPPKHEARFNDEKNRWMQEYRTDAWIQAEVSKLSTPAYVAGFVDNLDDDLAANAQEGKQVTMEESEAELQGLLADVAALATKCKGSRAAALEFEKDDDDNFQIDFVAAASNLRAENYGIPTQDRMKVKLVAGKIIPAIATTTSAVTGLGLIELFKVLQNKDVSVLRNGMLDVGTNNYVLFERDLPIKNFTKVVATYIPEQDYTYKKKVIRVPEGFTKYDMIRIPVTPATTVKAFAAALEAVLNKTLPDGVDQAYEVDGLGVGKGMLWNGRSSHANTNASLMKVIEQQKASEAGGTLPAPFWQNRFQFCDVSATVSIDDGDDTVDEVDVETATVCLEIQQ
In words: Leishmania donovani Ubiquitin Activating Enzyme (LdE1). In kind it is functional. As to conditions: 30 µM.

Experiment [3] concerns the target AMP-activated protein kinase, AMPK (Homo sapiens) (UniProt P54646+O43741+P54619+Q9UGJ0+Q9Y478+Q13131+Q9UGI9). In words: AMP-dependent Kinase enzyme assay. An in vitro enzyme assay that detects ADP turnover that is directly proportional to AMPK activity. This uses naive AMPK that is activated during the assay with MK-8722. In kind it is functional. The settings on record: 30 µM.

For experiment [4], the target named is Sialic acid-binding Ig-like lectin 9 (Homo sapiens) (UniProt Q9Y336). In words: Hs-Siglec9 ALPHAscreen SOP 20170721. The settings on record: 10 µM. (Alpha assays give light when donor and acceptor beads are brought close together.)
Experiment [5] relates to Trypanosoma cruzi. In words: Trypanosoma cruzi phosphomannomutase and mannose-1-phosphate guanylyltransferase assay. In kind it is functional. As to conditions: 10 µM.
Experiment [6] deals with T2, Arginase-2, mitochondrial (Homo sapiens) (UniProt P78540).
T2 sequence (whole entry): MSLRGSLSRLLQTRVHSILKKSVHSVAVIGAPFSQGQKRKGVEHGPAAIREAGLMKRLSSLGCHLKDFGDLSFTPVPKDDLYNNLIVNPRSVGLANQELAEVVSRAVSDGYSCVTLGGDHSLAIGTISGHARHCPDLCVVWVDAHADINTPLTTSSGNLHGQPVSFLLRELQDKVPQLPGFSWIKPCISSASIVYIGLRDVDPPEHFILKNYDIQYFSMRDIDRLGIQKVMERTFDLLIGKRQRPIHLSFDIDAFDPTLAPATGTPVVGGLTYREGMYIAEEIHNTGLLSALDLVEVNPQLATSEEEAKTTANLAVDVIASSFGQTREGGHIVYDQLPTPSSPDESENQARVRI
Put plainly: in vitro enzyme assay to detect the production of urea directly proportional to the activity of Arginase II. Note: in the data most compounds retested in dose-response had high values. In kind it is functional. The settings on record: 33.3 µM.

Experiment [7] addresses T3, Proteasome subunit beta (Trypanosoma cruzi) (UniProt O96673).
T3 sequence (whole entry): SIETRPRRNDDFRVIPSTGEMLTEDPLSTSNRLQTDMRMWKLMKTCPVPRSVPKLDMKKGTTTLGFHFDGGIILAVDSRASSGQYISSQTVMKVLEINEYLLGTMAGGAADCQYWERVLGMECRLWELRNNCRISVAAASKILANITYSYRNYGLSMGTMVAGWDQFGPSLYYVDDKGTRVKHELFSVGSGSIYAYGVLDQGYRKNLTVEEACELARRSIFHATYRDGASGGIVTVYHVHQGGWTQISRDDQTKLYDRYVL
In words: Trypanosoma cruzi proteasome chymotrypsin-like activity (TcProtChymo) assay. Note: in the data most compounds retested in dose-response had high values. As to conditions: 9.37 µM. In kind it is functional.

The species named for experiment [8] is Homo sapiens. Put plainly: To identify inhibition of the IFN signalling (Jak-Stat) pathway via expression of an eGFP reporter gene under the control of an IFN-stimulated response element (ISRE) containing MxA promoter. In kind it is functional. As to conditions: 30 µM. A general note: Reporter assays use an easily measured gene product as a stand-in for the process of interest.

For experiment [9], the target named is T4, Tyrosyl-tRNA synthetase, putative (Trypanosoma cruzi (strain CL Brener)) (UniProt Q4DSP6).
T4 sequence (whole entry): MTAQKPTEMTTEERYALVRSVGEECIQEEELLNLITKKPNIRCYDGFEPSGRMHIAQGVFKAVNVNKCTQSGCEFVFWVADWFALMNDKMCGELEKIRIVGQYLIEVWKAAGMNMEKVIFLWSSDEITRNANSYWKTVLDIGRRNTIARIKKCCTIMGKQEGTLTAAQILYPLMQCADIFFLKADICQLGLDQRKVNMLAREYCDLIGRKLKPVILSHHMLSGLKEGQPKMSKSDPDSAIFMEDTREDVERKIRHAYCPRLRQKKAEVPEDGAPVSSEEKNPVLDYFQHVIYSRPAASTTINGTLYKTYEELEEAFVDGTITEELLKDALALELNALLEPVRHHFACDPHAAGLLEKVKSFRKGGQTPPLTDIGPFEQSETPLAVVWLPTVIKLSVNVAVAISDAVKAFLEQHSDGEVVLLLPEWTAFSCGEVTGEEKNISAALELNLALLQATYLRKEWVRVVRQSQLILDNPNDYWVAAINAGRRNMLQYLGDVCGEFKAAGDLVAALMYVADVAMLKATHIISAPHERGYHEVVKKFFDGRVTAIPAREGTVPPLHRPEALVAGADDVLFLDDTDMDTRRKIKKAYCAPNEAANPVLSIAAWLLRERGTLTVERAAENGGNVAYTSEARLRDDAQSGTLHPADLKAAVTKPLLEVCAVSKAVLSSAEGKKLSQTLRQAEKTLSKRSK
Put plainly: Trypanosoma cruzi tyrosyl tRNA synthetase (TcYRS) _High Tyrosine SOP. Note: in the data most compounds retested in dose-response had high values. In kind it is functional. As to conditions: 30 µM.

Experiment [10] has as its target T4, Tyrosyl-tRNA synthetase, putative (Trypanosoma cruzi (strain CL Brener)). Put plainly: Trypanosoma cruzi tyrosyl tRNA synthetase (TcYRS) SOP. In kind it is functional. As to conditions: 30 µM.
Experiment [11] concerns the target Chromo domain-containing protein 1 (Saccharomyces cerevisiae (strain ATCC 204508 / S288c) (Baker's yeast)) (UniProt P32657). In words: ScCHD-1 Enzyme Inhibition Assay. Note: in the data most compounds retested in dose-response had high values. The settings on record: 30 µM. In kind it is functional.

Chain of Protein translocase subunit SecA (Escherichia coli (strain K12)) (P10408 whole entry): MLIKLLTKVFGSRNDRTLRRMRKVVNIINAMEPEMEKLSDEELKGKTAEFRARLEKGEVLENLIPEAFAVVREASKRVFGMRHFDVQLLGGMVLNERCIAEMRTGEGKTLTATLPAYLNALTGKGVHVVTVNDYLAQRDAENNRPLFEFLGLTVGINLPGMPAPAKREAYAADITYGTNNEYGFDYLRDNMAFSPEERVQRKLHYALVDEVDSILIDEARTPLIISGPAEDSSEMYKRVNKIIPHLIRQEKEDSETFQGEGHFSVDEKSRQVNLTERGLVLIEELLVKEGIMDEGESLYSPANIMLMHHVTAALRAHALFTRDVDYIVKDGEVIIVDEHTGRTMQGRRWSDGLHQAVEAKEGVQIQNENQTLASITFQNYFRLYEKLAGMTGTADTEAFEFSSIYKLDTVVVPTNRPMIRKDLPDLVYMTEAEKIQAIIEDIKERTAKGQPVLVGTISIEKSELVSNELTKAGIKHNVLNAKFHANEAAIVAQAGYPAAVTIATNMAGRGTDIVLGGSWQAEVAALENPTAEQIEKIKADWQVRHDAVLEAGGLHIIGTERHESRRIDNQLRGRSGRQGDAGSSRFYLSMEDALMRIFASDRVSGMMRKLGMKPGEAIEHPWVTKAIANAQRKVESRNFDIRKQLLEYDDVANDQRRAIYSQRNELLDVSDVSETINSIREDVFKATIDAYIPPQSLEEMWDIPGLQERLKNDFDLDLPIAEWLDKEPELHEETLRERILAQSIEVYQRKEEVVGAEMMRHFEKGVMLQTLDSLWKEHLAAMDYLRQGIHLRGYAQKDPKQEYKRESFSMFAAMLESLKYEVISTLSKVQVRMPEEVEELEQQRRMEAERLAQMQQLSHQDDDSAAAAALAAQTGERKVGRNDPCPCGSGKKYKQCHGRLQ
Chain of Chromo domain-containing protein 1 (Saccharomyces cerevisiae (strain ATCC 204508 / S288c) (Baker's yeast)) (P32657 whole entry, the tested form may be a part): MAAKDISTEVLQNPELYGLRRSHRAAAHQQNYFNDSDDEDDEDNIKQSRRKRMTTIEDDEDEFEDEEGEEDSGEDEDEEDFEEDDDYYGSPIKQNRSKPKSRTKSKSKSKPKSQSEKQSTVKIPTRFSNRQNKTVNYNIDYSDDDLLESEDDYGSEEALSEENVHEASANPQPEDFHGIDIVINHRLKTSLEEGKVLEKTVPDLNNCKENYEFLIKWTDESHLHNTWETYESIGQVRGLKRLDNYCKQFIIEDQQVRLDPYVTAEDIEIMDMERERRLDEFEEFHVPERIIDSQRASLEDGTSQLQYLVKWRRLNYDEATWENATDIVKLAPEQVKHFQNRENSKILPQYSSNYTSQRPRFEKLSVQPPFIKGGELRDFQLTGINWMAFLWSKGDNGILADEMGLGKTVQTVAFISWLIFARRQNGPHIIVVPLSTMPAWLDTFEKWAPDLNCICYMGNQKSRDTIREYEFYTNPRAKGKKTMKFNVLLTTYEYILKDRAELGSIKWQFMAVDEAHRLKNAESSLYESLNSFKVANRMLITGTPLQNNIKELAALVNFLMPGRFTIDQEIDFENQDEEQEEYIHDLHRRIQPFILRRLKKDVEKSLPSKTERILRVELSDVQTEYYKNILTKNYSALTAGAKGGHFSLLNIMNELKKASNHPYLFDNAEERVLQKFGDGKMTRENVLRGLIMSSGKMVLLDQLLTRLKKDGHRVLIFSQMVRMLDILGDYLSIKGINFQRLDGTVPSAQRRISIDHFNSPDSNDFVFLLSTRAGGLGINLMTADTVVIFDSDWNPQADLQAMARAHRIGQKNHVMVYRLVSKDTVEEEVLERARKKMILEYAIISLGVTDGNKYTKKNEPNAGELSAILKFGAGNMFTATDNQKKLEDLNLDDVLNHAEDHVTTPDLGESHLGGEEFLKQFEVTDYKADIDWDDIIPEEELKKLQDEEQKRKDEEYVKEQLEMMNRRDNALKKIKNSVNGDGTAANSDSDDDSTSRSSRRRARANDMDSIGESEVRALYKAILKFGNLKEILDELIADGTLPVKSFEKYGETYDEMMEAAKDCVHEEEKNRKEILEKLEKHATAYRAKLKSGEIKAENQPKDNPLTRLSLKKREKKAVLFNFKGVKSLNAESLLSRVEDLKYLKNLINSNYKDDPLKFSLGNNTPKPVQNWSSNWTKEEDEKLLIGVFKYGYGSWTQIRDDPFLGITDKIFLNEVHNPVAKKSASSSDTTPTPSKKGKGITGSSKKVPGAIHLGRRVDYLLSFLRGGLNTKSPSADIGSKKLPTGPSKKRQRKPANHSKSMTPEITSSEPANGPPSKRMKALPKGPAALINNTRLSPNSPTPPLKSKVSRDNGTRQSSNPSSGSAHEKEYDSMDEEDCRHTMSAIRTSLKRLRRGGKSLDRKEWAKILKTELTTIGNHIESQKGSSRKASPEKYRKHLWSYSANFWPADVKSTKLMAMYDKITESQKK
Chain of Sialic acid-binding Ig-like lectin 9 (Homo sapiens) (Q9Y336 whole entry): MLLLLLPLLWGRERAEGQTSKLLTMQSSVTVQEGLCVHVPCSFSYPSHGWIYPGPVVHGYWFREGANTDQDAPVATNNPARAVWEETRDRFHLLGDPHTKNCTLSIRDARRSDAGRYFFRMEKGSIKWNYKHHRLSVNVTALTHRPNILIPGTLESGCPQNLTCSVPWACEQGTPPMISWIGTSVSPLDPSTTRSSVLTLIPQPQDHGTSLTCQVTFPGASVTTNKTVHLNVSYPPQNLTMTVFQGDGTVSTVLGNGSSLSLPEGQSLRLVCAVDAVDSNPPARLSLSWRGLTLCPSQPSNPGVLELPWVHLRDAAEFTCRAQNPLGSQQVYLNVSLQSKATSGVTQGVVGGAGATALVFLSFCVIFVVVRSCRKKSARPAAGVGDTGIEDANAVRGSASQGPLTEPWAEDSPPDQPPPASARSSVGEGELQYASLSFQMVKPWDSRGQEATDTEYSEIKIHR

For `Cc1cc(C)n(CC2CCCN2Cc2c(C)noc2C)n1` (stereo unspecified), the Percent Effect in [1] was -2.91%; in [2] it was -2.7%; in experiment [3], 33.8%; in experiment [4], 8.4%; in experiment [5], 6.51%; in experiment [6], -0.802%. Further, the Percent Effect in experiment [7] is 5.59%; in experiment [8], 9.49%; in experiment [9] it was 2.46%; in experiment [10], 11.1%; in [11], -10.7%.

As for `CCc1nc(CN2CCN(C(=O)COCc3ccccc3)CC2)no1`, the Percent Effect in experiment [1] is -6.48%; in experiment [2] it was 8.11%; in experiment [3], -6.87%; in experiment [4], 35%; in experiment [5], 4.4%; in [6], 25.1%. In addition, the Percent Effect in [7] was 10.7%; in experiment [8] it was -6.99%; in experiment [9] it was 2.15%; in [10] it was 8.64%; in [11], -11.6%.

Take `CC(Cn1cccn1)NC(=O)CCc1ccc(S(N)(=O)=O)cc1` (stereo unspecified): the Percent Effect in [1] was -7.11%; in [2], 18.2%; in [3] it was -0.578%; in experiment [4] it was 3.31%; in [5], 6.37%; in experiment [6], -2.74%. For the same molecule, the Percent Effect in experiment [7] was 7.03%; in [8] it was 11%; in experiment [9], 6.67%; in [10], 23.5%; in [11], -9.46%.

Consider `COc1cccc2c1ccn2CC(=O)N[C@@H](CCSC)C(=O)O`, for which the Percent Effect in [1] is 1.36%; in experiment [2], -1.33%; in experiment [3], -55.8%; in [4], 3.95%; in experiment [5], -0.197%; in [6] it was -7.57%. Besides, the Percent Effect in experiment [7] was 11.5%; in [8] it was -11.4%; in [9], 4.23%; in [10] it was -30.8%; in [11] it was -0.515%.

Regarding `Cn1cc(CN2CCn3cc(CNC(=O)c4cccn4C)nc3C2)cn1`, the Percent Effect in [1] was -0.61%; in experiment [2], 0%; in experiment [3], 12.6%; in experiment [4], 0.00498%; in [5], -0.394%; in experiment [6] it was -0.699%. Besides, the Percent Effect in experiment [7] is -4.32%; in experiment [8] it was 3.52%; in experiment [9] it was 4.25%; in experiment [10] it was 6.41%; in experiment [11], 5.91%.

As for `CC(C)(C)c1ccc(C2(C(=O)NCCCS(C)(=O)=O)CC2)cc1`, the Percent Effect in experiment [1] is -2.57%; in [2], 7.79%; in [3], 1.11%; in experiment [4] it was 4.51%; in [5], -7.77%; in experiment [6], -1.38%. Moreover, the Percent Effect is 7.16% in experiment [7]; 0.292% in experiment [8]; 1.07% in experiment [9]; 6.17% in [10]; -0.462% in experiment [11].

Consider `Cc1cnccc1CN1CC[C@@](C)(O)[C@H](Oc2ccccc2)C1`, for which the Percent Effect in experiment [1] was -3.92%; in experiment [2], 9.46%; in experiment [3], 0.664%; in experiment [4] it was -0.228%; in experiment [5], 7.51%; in experiment [6], -4.41%. Further, the Percent Effect was 12.9% in experiment [7]; -16.3% in experiment [8]; 3.23% in [9]; 9.09% in experiment [10]; -13.2% in [11].

As to `CCNC(=O)C1CCN(Cc2csc(-c3ccc(C)o3)n2)CC1`, the Percent Effect in experiment [1] was -0.895%; in experiment [2] it was 11.4%; in [3], 2.01%; in experiment [4], 2.17%; in [5], 2.97%; in experiment [6], 1.5%. In addition, the Percent Effect in experiment [7] was 14.1%; in [8] it was 27.6%; in experiment [9], 7.29%; in experiment [10], 20.2%; in experiment [11], -26.4%.

As to `CCn1nc(-c2ccccc2F)ccc1=O`, the Percent Effect in [1] was -4.01%; in experiment [2] it was 0%; in [3], -2.64%; in experiment [4], -3.3%; in experiment [5], -9.29%; in experiment [6], -12.7%. The Percent Effect was 4.55% in [7]; 11.8% in experiment [8]; -1.07% in experiment [9]; 8.64% in experiment [10]; -2.39% in experiment [11].

Regarding `N#CC1(C(=O)NCCCNc2ccc(C(F)(F)F)cn2)CCCC1`, the Percent Effect in experiment [1] is 0.186%; in experiment [2], -2.63%; in [3], 6.89%; in [4], 5.29%; in experiment [5] it was 0.376%; in experiment [6] it was 1.53%. Moreover, the Percent Effect is 7.18% in [7]; 23% in [8]; 2.45% in experiment [9]; 4.88% in [10]; -0.995% in experiment [11].

For the molecule `Cc1nc(C)n(CC2CN(CC(=O)Nc3cccnc3)CCO2)n1` (stereo unspecified), the Percent Effect in experiment [1] was -3.48%; in [2], 4.17%; in experiment [3], 1.48%; in experiment [4], -1.08%; in [5] it was -0.486%; in experiment [6], 2.65%. Further, the Percent Effect is 2.1% in experiment [7]; -1.3% in [8]; 4.21% in [9]; 5.13% in experiment [10]; 0.336% in experiment [11].
